Results on ten compounds are retold here after PubChem BioAssay (NCI).

Molecules are shown by their SMILES. This is part of a sample that, as a whole, favours compounds with a hit. Of some 83,000 tested, about 20% had one in any assay.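 The endpoint reported here, percent growth, reads 100 for growth as untreated, 0 for no net growth and -100 for all cells dead.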 A number with no mark means an inactive call. Active and inactive are the calls of the source. Rule for the calls: active = growth percent below 10; inactive = the rest.

What all share (experiment): NCI-60 one-dose screen, 48 h (100 = growth as untreated, 0 = no growth, -100 = all killed)
One assay relates to SR leukemia. Particulars: 10 µM unless noted.
The subject of a further assay is RPMI-8226 leukemia. Particulars: 10 µM.
For a further assay, the system named is OVCAR-8 ovarian. The note with it: 10 µM unless noted.
A further assay deals with OVCAR-5 ovarian. Particulars: 10 µM unless noted.
A further assay deals with OVCAR-4 ovarian. The note with it: 10 µM unless noted.
The test system of a further assay is IGROV1 ovarian. The note with it: 10 µM unless noted.
A further assay deals with OVCAR-3 ovarian. Particulars: 10 µM unless noted.
Another assay relates to HS 578T breast. The note with it: 10 µM unless noted.
In another assay the test system is NCI/ADR-RES ovarian. Particulars: 10 µM unless noted.
In a further assay the test system is BT-549 breast. The note with it: 10 µM unless noted.
Another assay deals with MDA-MB-435 melanoma. The note with it: 10 µM unless noted.
For the next assay, the system named is SW-620 colon. Particulars: 10 µM unless noted.
A further assay has as its system MCF7 breast. The note with it: 10 µM unless noted.
For the next assay, the system named is HCT-116 colon. Particulars: 10 µM unless noted.
The next assay has as its system HCC-2998 colon. The note with it: 10 µM unless noted.
In the next assay the test system is KM12 colon. Particulars: 10 µM unless noted.
Another assay deals with SK-OV-3 ovarian. The note with it: 10 µM.
Another assay deals with T-47D breast. Particulars: 10 µM.

As to `COc1ccc(/C=C/C(=O)N2CCC(O)CC2)cc1OC1CCCC1`, the growth is 108% in the assay on SR leukemia; 107% in the assay on RPMI-8226 leukemia; 96.5% in the assay with OVCAR-8 ovarian; 104% with OVCAR-5 ovarian; 101% with OVCAR-4 ovarian; 104% in the assay with IGROV1 ovarian. Also, the growth in the assay with OVCAR-3 ovarian was 111%; with HS 578T breast it was 96.1%; in the assay on NCI/ADR-RES ovarian, 106%; in the assay on BT-549 breast, 117%; in the assay on MDA-MB-435 melanoma, 103%; with SW-620 colon it was 106%. Moreover, the growth in the assay on MCF7 breast was 95.4%; with HCT-116 colon, 106%; in the assay on HCC-2998 colon it was 111%; in the assay with KM12 colon, 105%.

On to `COc1ccc(/C=N/NC(=O)c2cnn3c2NC(c2ccccc2)C3)cc1OC1CCCC1` (stereo not given), for which the growth in the assay with SR leukemia is 47.2%; in the assay on RPMI-8226 leukemia it was 79%; in the assay with OVCAR-8 ovarian it was 85%; with OVCAR-5 ovarian, 101%; with OVCAR-4 ovarian it was 76.5%; in the assay on IGROV1 ovarian it was 101%. For the same compound, the growth in the assay with OVCAR-3 ovarian is 106%; in the assay with HS 578T breast it was 88%; in the assay with NCI/ADR-RES ovarian, 92.7%; with BT-549 breast, 93.3%; in the assay on MDA-MB-435 melanoma it was 61.7%; in the assay with SW-620 colon, 97.5%. In addition, the growth is 86.2% in the assay with MCF7 breast, 82% in the assay with HCT-116 colon, 110% with HCC-2998 colon and 81.3% with KM12 colon.

For the compound `Oc1ccc2ccccc2c1C1NN=C(c2ccccc2)S1` (stereo not given), the growth with SR leukemia was 2.39% (active); with RPMI-8226 leukemia, 19.6%; in the assay on OVCAR-8 ovarian it was 15.6%; in the assay on OVCAR-5 ovarian, 43.2%; in the assay with OVCAR-4 ovarian, 22.3%; in the assay on SK-OV-3 ovarian, 15.4%. Besides, the growth in the assay with OVCAR-3 ovarian is 35.1%; in the assay on HS 578T breast it was 57.7%; in the assay with T-47D breast, 20.7%; in the assay on BT-549 breast it was 19.5%; in the assay on MDA-MB-435 melanoma it was 29.4%; with SW-620 colon, 40.4%. Moreover, the growth with HCT-116 colon was 16%; in the assay with KM12 colon it was 23.3%.

Regarding `Cc1ccc(N(CSc2ccc(Cl)cc2)CSc2ccc(Cl)cc2)cc1`, the growth with SR leukemia is 11.2%; in the assay with RPMI-8226 leukemia, 6.09% (active); in the assay on OVCAR-8 ovarian, 66.9%; in the assay on OVCAR-5 ovarian it was 79.1%; in the assay with OVCAR-4 ovarian, 85.2%; in the assay on IGROV1 ovarian, -10.3% (active). The growth in the assay on OVCAR-3 ovarian was 48.3%; in the assay with HS 578T breast, 45%; in the assay with NCI/ADR-RES ovarian it was 31.5%; in the assay with BT-549 breast it was 19.1%; in the assay with MDA-MB-435 melanoma, 40.8%; in the assay on SW-620 colon it was 31.4%. In addition, the growth is 65.6% in the assay with MCF7 breast, 38.9% with HCT-116 colon, 88.1% in the assay with HCC-2998 colon and 18.4% with KM12 colon.

Consider `CCOC(=O)c1cnn(CC(O)c2ccc(F)cc2)c1NC(=O)Nc1ccccc1F` (stereo not given), for which the growth in the assay on SR leukemia is 105%; in the assay with RPMI-8226 leukemia, 82.9%; in the assay on OVCAR-8 ovarian it was 104%; in the assay on OVCAR-5 ovarian, 101%; with OVCAR-4 ovarian, 81.7%; in the assay on IGROV1 ovarian it was 101%. Also, the growth is 107% with OVCAR-3 ovarian; 97.3% in the assay with HS 578T breast; 101% in the assay with NCI/ADR-RES ovarian; 80.1% in the assay on BT-549 breast; 102% in the assay with MDA-MB-435 melanoma; 101% in the assay on SW-620 colon. Moreover, the growth with MCF7 breast is 93.1%; in the assay on HCT-116 colon, 89.4%; in the assay with HCC-2998 colon it was 115%; in the assay with KM12 colon, 94.3%.

Turning to `Oc1ccccc1/C=N/Nc1nc2ccccc2s1`, the growth with SR leukemia is 43.7%; in the assay on RPMI-8226 leukemia, 35.8%; in the assay on OVCAR-8 ovarian, 57.3%; in the assay on OVCAR-5 ovarian it was 91.8%; in the assay with OVCAR-4 ovarian it was 19.9%; in the assay with SK-OV-3 ovarian, 57.5%. For the same compound, the growth with OVCAR-3 ovarian was 13.8%; in the assay with HS 578T breast it was 65.2%; in the assay on NCI/ADR-RES ovarian, 51.6%; in the assay with T-47D breast, 37.8%; in the assay on BT-549 breast, 51.4%; in the assay on MDA-MB-435 melanoma, 56.9%. Further, the growth in the assay with SW-620 colon is 50.1%; in the assay on MCF7 breast it was 20.2%; in the assay on HCT-116 colon it was 41.2%; in the assay on KM12 colon it was 22.1%.

For the compound `COc1ccc(-c2nn(-c3ccc(NC(=O)c4ccc(Cl)c(Cl)c4)cc3)cc2-c2ccncc2)cc1Cl`, the growth in the assay with SR leukemia is 27.4%; in the assay with RPMI-8226 leukemia, -35.4% (active); in the assay on OVCAR-8 ovarian, 63.8%; in the assay with OVCAR-5 ovarian it was 60.9%; in the assay with OVCAR-4 ovarian it was 79.5%; in the assay on SK-OV-3 ovarian, 65.6%. Besides, the growth with IGROV1 ovarian was 61.9%; in the assay with OVCAR-3 ovarian, 56.7%; with T-47D breast, 64.9%; with BT-549 breast it was 42.8%; with MDA-MB-435 melanoma, 54.3%; with SW-620 colon, 32.1%. Besides, the growth was 31.5% in the assay on MCF7 breast, 23.2% with HCT-116 colon and 5.24% (active) in the assay with KM12 colon.

Regarding `Cc1nn2c(-c3nc4ccc(Cl)cc4[nH]3)c(-c3ccc(F)cc3)nc2s1`, the growth in the assay on SR leukemia is 72%; in the assay on RPMI-8226 leukemia, 77.6%; in the assay on OVCAR-8 ovarian it was 87.7%; in the assay with OVCAR-5 ovarian, 98.5%; in the assay on OVCAR-4 ovarian, 115%; in the assay with SK-OV-3 ovarian it was 107%. Further, the growth is 110% in the assay with OVCAR-3 ovarian; 96.4% with NCI/ADR-RES ovarian; 91.2% in the assay on T-47D breast; 102% in the assay on BT-549 breast; 99.7% in the assay on MDA-MB-435 melanoma; 91.2% in the assay on SW-620 colon. For the same compound, the growth is 81.2% with MCF7 breast, 99.2% with HCC-2998 colon and 89.4% with KM12 colon.

As to `COc1ccc(C2=NOC(CC(=O)N(CCO)CCO)C2)cc1OC1CCCC1` (stereo not given), the growth in the assay with SR leukemia is 106%; in the assay with RPMI-8226 leukemia it was 106%; with OVCAR-8 ovarian, 102%; in the assay with OVCAR-5 ovarian it was 98.5%; in the assay with OVCAR-4 ovarian it was 102%; with IGROV1 ovarian, 106%. Further, the growth in the assay with OVCAR-3 ovarian is 114%; in the assay on HS 578T breast, 99.2%; with NCI/ADR-RES ovarian it was 101%; in the assay on BT-549 breast, 95.5%; in the assay with MDA-MB-435 melanoma, 104%; with SW-620 colon, 97.7%. Further, the growth in the assay on MCF7 breast is 95.2%; in the assay with HCT-116 colon, 79.6%; with HCC-2998 colon it was 103%; in the assay on KM12 colon it was 103%.

Turning to `CC(C)NCC(O)COc1ccc(CCOCC2CC2)cc1` (stereo not given), the growth with SR leukemia is 78.3%; with RPMI-8226 leukemia, 99.1%; in the assay with OVCAR-8 ovarian, 93%; with OVCAR-5 ovarian, 107%; with OVCAR-4 ovarian, 82.5%; with SK-OV-3 ovarian, 113%. Moreover, the growth is 113% with IGROV1 ovarian; 112% with OVCAR-3 ovarian; 103% in the assay with T-47D breast; 116% with BT-549 breast; 103% in the assay on MDA-MB-435 melanoma; 102% with SW-620 colon. Besides, the growth in the assay on MCF7 breast is 107%; with HCT-116 colon it was 106%; in the assay with KM12 colon, 113%.
